An excerpt weighted towards active compounds, which were near 11% of everything screened.
PNC assembly inh: High Content Assay for Compounds that inhibit the Assembly of the Perinucleolar Compartment; activity change (PNC), negative = inhibition, % at 10 µM; PC3M PTB-GFP, PNC prevalence imaging, 16 h; hits give low values; AID 2417, 2010; 140,000 compounds, 3.1% hits;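 active = readout at or below -70, meaning at least 70% loss of cells showing the perinucleolar compartment, a nuclear body marking cancer cells; inconclusive = readout between -30 and a set limit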;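 also: plate controls were DMSO wells for no effect and camptothecin positive control wells for full effect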
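Read-out is percentage of cells bearing a perinucleolar compartment, from automated 20x imaging of fixed, Hoechst-stained PC3M PTB-GFP cells. Cells were seeded 4 h, then exposed 16 h to compound (23 nl of library stock) in duplicate plates.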
HPGD inh: qHTS Assay for Inhibitors of HPGD (15-Hydroxyprostaglandin Dehydrogenase) | 15-hydroxyprostaglandin dehydrogenase [NAD(+)] (Homo sapiens), P15428 | purified HPGD, NADH fluorescence kinetic, PGE2 substrate | Potency, µM, for inactives: at the highest dose activity change, negative = inhibition, most hits filed as inhibitors | 150,000 compounds, 4.3% hits | AID 894, 2007; also: potency is read from the fitted curve at half-maximal effect
Target sequence (P15428 whole entry, looked up): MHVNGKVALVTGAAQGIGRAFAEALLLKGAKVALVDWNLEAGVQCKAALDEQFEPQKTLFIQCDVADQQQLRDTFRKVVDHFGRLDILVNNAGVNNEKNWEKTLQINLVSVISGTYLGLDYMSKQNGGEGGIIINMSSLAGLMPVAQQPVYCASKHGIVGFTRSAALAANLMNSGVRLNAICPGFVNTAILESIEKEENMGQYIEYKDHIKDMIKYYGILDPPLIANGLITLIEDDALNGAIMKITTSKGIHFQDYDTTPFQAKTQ
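20 nM HPGD preincubated 15 min at room temperature with compound in 50 mM Tris-HCl pH 8, 0.01% Tween 20. Started with 1 mM NAD+ and 30 uM prostaglandin E2; NADH fluorescence (360/450 nm) read 5 times over 30-s intervals, last minus first.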
ALDH1A1 block: qHTS Assay for Inhibitors of Aldehyde Dehydrogenase 1 (ALDH1A1) | Purified ALDH1A1, NADH fluorescence, propionaldehyde substrate | AID 1030, 2008 | 220,000 compounds, 7.3% hits | Aldehyde dehydrogenase 1A1 (Homo sapiens), P00352 | Potency, µM (top dose mostly 75.3 µM), for inactives: top-dose activity, negative = inhibition, actives largely listed as inhibitors;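 also: potency is read from the fitted curve at half-maximal effect; plate controls were no enzyme wells and a reference inhibitor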
Active calls of the source: *; ? = inconclusive; . = no result shown; [ ] = another dose, or the depositor's remark. Unless noted, calls follow the shape of the dose curve; as a rule, active = well fitted inhibition curve with a large enough effect (not every such curve was filed as active); inconclusive = small, poorly fitted or top-dose-only effect, or another doubt; inactive = no such curve, though single readings can be large or run the other way. Unless noted, % is scaled to controls: 0 for no effect and ±100 for the full control effect.

SMILES	PNC assembly inh	HPGD inh	ALDH1A1 block
Cn1c(=O)c2ncn(CC(=O)NC3CCCCCC3)c2n(C)c1=O	?	-10%	-11%
CCNC(=O)c1sc(=S)n(CC)c1N	32	18µM*	?
O=C(COC(=O)c1cccnc1Nc1cccc(C(F)(F)F)c1)NC1CCS(=O)(=O)C1 (stereo not drawn)	1	-9%	1%
CCN(CC)CCCN(Cc1cc2cc3c(cc2[nH]c1=O)OCCO3)C(=O)Nc1ccc(F)cc1	-16	.	?
O=C(Nc1ccccc1-c1ccccc1)C(c1ccccc1)c1ccccc1	-8	-4%	-16%
CNCc1ccc(OCc2ccccc2)c(OC)c1	-10	2%	6%
Cc1cccc(/C=N/n2c(-c3ccccn3)n[nH]c2=S)c1	8	.	?
COc1cccc(C(=O)NCc2ccc3[nH]c(C)cc3c2)c1	.	.	28µM*
O=C(C1CCCO1)N1N=C(c2ccc(Br)cc2)CC1c1ccco1 (stereo not drawn)	-89*	-9%	-9%
Cc1ncc(CSc2ccccc2N)c(CO)c1O	.	-13%	1%[13.5 µM]
c1ccc2c(c1)nc(NC1CCCCC1)c1nncn12	24	-19%	10µM*
Cc1ccc(NC(=O)c2cncc(Br)c2)cc1S(=O)(=O)N(C)C	-8	-5%	?
O=C(Nc1ccccc1O)c1cc(S(=O)(=O)N2CCOCC2)ccc1Cl	-16	-6%	1%
COc1ccc(CC(=O)OCC(=O)Nc2ncc(Cl)cc2Cl)cc1	20	-5%	3%
O=C(Nc1ccccc1)c1nccn1Cc1ccc(F)cc1	.	.	8%
O=C1C2CC=CCC2C(=O)N1Cc1ccccc1Cl (stereo not drawn)	15	-13%	0%
CC(=O)c1cccc(NC(=O)C23CC4CC(C2)CC(n2cncn2)(C4)C3)c1	?	-22%	10%
O=C1CN(C(=O)CNCc2ccccc2Cl)c2ccccc2N1	.	.	20µM*
CCCC(=O)OCC(=O)Nc1ccc(N=Nc2ccccc2)cc1	19	-14%	?
COC(=O)c1ccc(N2C(=O)CC(NCc3ccccc3)C2=O)cc1 (stereo not drawn)	1	-11%	?
O=C(Nc1ccccc1)c1ccc(CSc2ncccn2)cc1	44	?	9%
Cc1ccccc1OCc1nnc(SCc2cc(=O)[nH]c3ccccc23)n1-c1ccccc1	3	-10%	-3%
Cc1ccc2oc(=O)n(CCCOc3ccccc3)c2c1	8	-11%	-8%
CCCCC(=O)NCc1ccc(Cl)cc1	12	14µM*	17%
Cc1cccc2c1NC(C)CC2C (stereo not drawn)	?	-5%	?
SMILES	PNC assembly inh	HPGD inh	ALDH1A1 block
CN(c1ccc(OCC(=O)OCC(=O)Nc2c(F)c(F)c(F)c(F)c2F)cc1)S(=O)(=O)c1ccc(F)cc1	-107*	-2%	7%
CC1=CC(C)(C)NC(=S)N1c1ccc2ccccc2c1	-21	-17%	-1%
O=C(Nc1cccc(S(=O)(=O)N2CCOCC2)c1)[C@@H]1CCCN1S(=O)(=O)c1ccc(Cl)cc1	?	-13%	9%
CCOC(=O)c1c(C(=O)OCC)c(C)n(CCc2ccc(OC)c(OC)c2)c1C	23	-6%	5%
CC(CSc1nnnn1-c1ccccc1)Cn1c(N2CCN(C)CC2)nc2c1c(=O)[nH]c(=O)n2C (stereo not drawn)	.	.	20µM*
O=C(c1cccc(F)c1)N1CCN(C(=O)c2nn3cccnc3c2Cl)CC1	-5	-18%	20µM*
Cc1ccc(N=Nc2ccc(O)c(P(=O)(c3ccccc3)c3ccccc3)c2)cc1	.	.	4%
CN(C)N1C(=O)CC(N2CCCC2)C1=O (stereo not drawn)	.	.	22µM*
COc1ccc(C(=O)Nn2c(SCC(=O)NCc3ccco3)nc3ccccc3c2=O)cc1	-21	-20%	-8%
COc1ccc(C(=O)NCC(=O)NCC(=O)OCC(=O)C(C)(C)C)cc1	0	-9%	?
Cc1cc(C(F)(F)F)nn1Cc1ccc(C(=O)NCc2ccco2)o1	?	?	18µM*
COc1ccc(CC(C)N2CCN(Cc3ccccc3)CC2)c(OC)c1 (stereo not drawn)	8	-6%	1%
C=CCSC1=NC(=O)/C(=C/c2cccs2)S1	16	32µM*	?
COc1ccccc1CNC(=O)CSc1nc2ccccc2c(=O)n1CCCN1CCOCC1	.	.	6%
CCC(C)(C)NC(=O)C(c1ccco1)N(C(=O)c1csnn1)c1cccc(F)c1 (stereo not drawn)	26	.	8%
